# Assay results as given in PubChem BioAssay.
# “And” between values parts separate entries of the source, which are not always exact repeats. Equal values may be shown once. Results filed as inconclusive are left out. For some of these results: Measured potencies and affinities stand elsewhere. The source made the active and inactive calls.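 How the source made its calls, unless noted: active means at least 20% inhibition of 6-phosphogluconate dehydrogenase activity; inactive means the rest.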
# Assays:
# [1] = target: 6-phosphogluconate dehydrogenase, decarboxylating (Homo sapiens) (UniProt P52209); test: inhibition of human phosphogluconate dehydrogenase – biochemical, recombinant enzyme, NADPH absorbance, primary screen (AID 1159550); details: recombinant 6PGD, NADPH absorbance 341 nm; at 10 µM; stronger effect = higher value
# 6-phosphogluconate dehydrogenase, decarboxylating (Homo sapiens), sequence (P52209 whole entry, looked up): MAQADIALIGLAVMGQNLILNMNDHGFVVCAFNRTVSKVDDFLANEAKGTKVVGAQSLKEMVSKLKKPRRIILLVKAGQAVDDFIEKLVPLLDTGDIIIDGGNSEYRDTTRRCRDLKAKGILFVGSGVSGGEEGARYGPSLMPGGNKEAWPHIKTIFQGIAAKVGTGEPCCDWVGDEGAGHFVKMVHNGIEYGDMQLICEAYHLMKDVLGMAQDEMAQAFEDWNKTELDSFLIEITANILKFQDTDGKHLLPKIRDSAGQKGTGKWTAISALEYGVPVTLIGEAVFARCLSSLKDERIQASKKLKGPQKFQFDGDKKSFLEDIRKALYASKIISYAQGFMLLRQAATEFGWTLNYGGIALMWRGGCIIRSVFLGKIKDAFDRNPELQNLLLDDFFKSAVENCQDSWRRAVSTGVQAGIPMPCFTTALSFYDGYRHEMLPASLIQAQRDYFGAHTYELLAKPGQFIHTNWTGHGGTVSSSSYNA
# [2] = target: ATP-dependent translocase ABCB1 (Homo sapiens) (UniProt P08183); test: P-glycoprotein substrate transport blockade – cell-based (AID 377; in the data active means fluorescence slope change above about 50%); details: MDR1-expressing cells, fluorescent substrate accumulation slope; stronger effect = higher value; concentration not given here
# ATP-dependent translocase ABCB1 (Homo sapiens), sequence (P08183 whole entry, looked up): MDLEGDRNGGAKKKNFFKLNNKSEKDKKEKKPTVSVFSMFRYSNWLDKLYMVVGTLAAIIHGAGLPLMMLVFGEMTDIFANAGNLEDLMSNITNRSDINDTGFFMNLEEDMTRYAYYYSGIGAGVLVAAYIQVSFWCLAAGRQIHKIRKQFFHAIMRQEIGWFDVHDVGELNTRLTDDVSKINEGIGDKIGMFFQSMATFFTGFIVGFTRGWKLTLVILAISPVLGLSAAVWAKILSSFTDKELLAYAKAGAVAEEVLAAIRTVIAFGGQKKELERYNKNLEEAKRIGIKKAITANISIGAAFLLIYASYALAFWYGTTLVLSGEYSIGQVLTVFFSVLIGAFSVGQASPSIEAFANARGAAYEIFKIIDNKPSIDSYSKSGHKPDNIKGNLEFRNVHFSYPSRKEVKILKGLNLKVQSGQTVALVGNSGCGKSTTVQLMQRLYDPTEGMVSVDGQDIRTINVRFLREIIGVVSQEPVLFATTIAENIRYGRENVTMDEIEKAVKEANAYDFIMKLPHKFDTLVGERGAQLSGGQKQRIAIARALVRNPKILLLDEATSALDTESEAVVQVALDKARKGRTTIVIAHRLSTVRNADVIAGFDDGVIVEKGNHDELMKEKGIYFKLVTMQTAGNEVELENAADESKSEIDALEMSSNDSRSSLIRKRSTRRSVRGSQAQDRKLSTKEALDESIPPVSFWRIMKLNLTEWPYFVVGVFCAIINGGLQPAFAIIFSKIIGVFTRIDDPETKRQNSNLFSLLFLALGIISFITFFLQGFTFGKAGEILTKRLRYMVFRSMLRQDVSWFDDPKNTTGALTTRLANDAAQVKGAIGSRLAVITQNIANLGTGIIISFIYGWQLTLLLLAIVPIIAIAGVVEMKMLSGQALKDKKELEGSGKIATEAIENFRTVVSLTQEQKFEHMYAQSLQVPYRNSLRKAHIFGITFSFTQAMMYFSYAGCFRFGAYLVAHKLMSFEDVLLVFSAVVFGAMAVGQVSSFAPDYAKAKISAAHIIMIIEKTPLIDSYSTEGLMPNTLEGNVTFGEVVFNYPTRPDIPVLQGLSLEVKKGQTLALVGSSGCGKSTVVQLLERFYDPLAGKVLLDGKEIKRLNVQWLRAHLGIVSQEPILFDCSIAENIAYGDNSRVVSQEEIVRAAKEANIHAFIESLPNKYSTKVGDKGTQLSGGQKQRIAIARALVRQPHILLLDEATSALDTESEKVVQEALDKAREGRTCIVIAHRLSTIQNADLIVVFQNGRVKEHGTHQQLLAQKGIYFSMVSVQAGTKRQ
# [3] = compounds altering viability of human ES cells (AID 493140; call rule not given here;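 further: cells exposed to compounds for four days before counting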); details: human embryonic stem cell survival screen; stronger effect = higher value
# [4] = test system: Aerobactin synthetase IucA (Klebsiella pneumoniae, hypervirulent); test: biochemical IucA inhibition screen of LOPAC library by absorbance (AID 1346212; call rule not given here;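 further: 100% = no compound wells and 0% = no enzyme wells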); details: IucA enzyme assay, absorbance (OD) readout; stronger effect = lower value;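 tested at 8 µM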
# [5] = viability loss with induced miR-34 in A549 – imaging, A549 dox-inducible miR-34, nuclei and caspase counts, primary screen (AID 1347080;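 active means compounds whose cell count with miR-34 switched on is under 0.7 times the count with it off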); details: A549 miR-34 inducible, Hoechst nuclei count, 48 h
# [6] = MELAS cybrid and Rieske KO viability enhancers – cell-based, MELAS cybrids, Rieske KO mouse fibroblasts, CellTiter-Glo, primary screen (AID 1508586;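 active means mean z-score across replicates of 1.96 or higher in either the MELAS or the Rieske mutant cell line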;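 further: z relative to plate mean and SD of compound and empty wells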); details: low glucose
# [7] = target: NAD(+) hydrolase SARM1 (Homo sapiens) (UniProt Q6SZW1); test: blocking NAD cleavage by SARM1 SAM-TIR – cell lysate, NAD-Glo luminescence (AID 1508614;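 active means compound whose remaining NAD level is above about 45 nM, limit read from the data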); details: SAM-TIR HEK293T lysate NADase, at 1 µM, stronger effect = higher value
# NAD(+) hydrolase SARM1 (Homo sapiens), sequence (Q6SZW1 whole entry, looked up, the tested form may be a part): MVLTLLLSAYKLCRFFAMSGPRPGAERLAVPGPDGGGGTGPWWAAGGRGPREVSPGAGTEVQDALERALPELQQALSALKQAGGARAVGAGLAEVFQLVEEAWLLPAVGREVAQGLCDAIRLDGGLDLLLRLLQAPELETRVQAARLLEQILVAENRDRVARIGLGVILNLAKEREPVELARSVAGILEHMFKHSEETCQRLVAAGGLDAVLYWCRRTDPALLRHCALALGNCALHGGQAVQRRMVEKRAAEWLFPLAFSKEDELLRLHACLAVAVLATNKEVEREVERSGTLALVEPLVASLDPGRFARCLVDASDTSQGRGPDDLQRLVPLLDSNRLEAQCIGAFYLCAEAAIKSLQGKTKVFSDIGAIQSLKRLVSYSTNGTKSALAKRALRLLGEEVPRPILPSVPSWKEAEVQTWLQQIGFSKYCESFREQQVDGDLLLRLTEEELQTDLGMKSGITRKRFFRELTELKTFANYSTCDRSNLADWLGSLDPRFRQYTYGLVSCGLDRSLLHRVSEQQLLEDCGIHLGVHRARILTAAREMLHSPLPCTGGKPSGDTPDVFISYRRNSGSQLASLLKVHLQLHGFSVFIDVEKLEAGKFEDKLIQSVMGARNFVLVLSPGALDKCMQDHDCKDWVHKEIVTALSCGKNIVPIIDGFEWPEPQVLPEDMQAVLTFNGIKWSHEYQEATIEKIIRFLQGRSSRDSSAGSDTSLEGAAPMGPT
# [8] = target: Mitogen-activated protein kinase 7 (Homo sapiens) (UniProt Q13164); test: Gal4-ERK5 driven luciferase induction – cell-based, HTS, primary screen (AID 1508626;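 active means luciferase signal above three times the same-plate solvent-only control wells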;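 further: luciferase driven by Gal4-ERK5 fusion binding five Gal4 sites before minimal TATA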); details: HeLa Gal4-ERK5 transactivation, 18 h, at 5 µM, stronger effect = higher value
# Mitogen-activated protein kinase 7 (Homo sapiens), sequence (Q13164 whole entry, looked up, the tested form may be a part): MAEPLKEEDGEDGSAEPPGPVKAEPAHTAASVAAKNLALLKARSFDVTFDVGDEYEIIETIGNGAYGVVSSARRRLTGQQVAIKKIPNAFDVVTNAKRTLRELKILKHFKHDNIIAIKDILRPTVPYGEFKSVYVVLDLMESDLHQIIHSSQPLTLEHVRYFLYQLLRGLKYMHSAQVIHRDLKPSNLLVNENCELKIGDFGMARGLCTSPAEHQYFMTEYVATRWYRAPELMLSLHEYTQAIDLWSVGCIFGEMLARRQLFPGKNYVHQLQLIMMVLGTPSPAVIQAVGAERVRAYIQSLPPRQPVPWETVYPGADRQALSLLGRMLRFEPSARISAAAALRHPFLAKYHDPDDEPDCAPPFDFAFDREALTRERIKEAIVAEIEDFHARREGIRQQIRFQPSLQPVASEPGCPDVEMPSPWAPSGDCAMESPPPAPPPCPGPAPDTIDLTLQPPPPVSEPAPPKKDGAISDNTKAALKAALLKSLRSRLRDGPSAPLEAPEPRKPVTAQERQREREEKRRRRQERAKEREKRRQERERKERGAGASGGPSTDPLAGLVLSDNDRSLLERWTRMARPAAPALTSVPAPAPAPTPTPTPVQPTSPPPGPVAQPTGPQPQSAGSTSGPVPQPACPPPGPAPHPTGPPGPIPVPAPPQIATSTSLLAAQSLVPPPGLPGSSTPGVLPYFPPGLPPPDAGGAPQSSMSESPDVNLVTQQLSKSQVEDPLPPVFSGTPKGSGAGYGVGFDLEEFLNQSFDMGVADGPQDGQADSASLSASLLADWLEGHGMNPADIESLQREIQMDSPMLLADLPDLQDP
# [9] = galactose survival enhancers in mitochondrial complex I cybrids – cell-based, galactose medium, ATP luminescence, primary screen (AID 1645843;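 active means z-score of at least 1.8 in each of two replicates, scored against plate mean and spread of sample wells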;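 further: positive z means more ATP and so rescue of galactose-driven cybrid death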); details: complex I mutant cybrid cells, 72 h, stronger effect = higher value
# [10] = P. berghei load reduction in hepatocytes – cell-based, HepG2, luciferase luminescence, HepG2 viability, primary screen (AID 624349; in the data active means parasite load remaining mostly below about 12%, no sharp cut-off; inactive means mostly above about 10%;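 further: 100% = mean of DMSO negative control wells on the same plate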); details: P. berghei liver stage in HepG2, luciferase luminescence, concentration not given here; parasite load remaining: stronger effect = lower value; viability: measured here: HepG2 viability without parasites
# [11] = EMT-state selective cytotoxicity in co-culture – imaging, PC-3E GFP, TEM4-18 mCherry, primary screen (AID 1345086;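 active means compounds killing one labelled cell type while sparing the other, by normalised counts and ratio limits, not self-fluorescent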;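 on all read-outs here: cells exposed to compound for 72 h before imaging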;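 on red/green cell ratio (normalised): normalised mesenchymal count divided by normalised epithelial count so high means epithelial killing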); details: PC-3E GFP / TEM4-18 mCherry co-culture, imaging cell counts, at 1 µM; for red/green cell ratio (normalised): actives lie on both sides
# [12] = test system: Aerobactin synthetase IucA (Klebsiella pneumoniae hvKP1); test: IucA enzyme inhibition, primary screen, biochemical, Spectrum library (AID 1346200; call rule not given here;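 further: 100% = wells without compound and 0% = wells lacking enzyme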); details: malachite green pyrophosphate, A620, at 8 µM, stronger effect = lower value
# [13] = blockers of polyQ-driven CASP3 activation – cell-based (AID 1583); details: polyglutamine-induced caspase-3 activation, cell assay; stronger effect = higher value;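 tested at 10 µM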
# [14] = yeast 75Q aggregation reduction – 75Q-TubU reporter (AID 1593); details: Yeast 75Q polyglutamine aggregation reporter
# [15] = restoration of touch response, mutant HTT neurons – whole organism, C. elegans mechanosensory neurons, N-terminal huntingtin (AID 1599); details: C. elegans polyQ-huntingtin mechanosensory neurons, stronger effect = higher value
# [16] = blockers of cytochrome c efflux from mitochondria – biochemical, purified mitochondria (AID 1603); details: stronger effect = lower value;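 further: mouse liver mitochondria challenged with calcium chloride; signal normalized to the plate average as 100%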
# [17] = polyglutamine aggregate formation blockers (AID 1604); details: polyglutamine-induced protein aggregation inhibition assay; stronger effect = higher value; tested at 2.5 µM
# [18] = glutamate transport activators, MN-1 cells, MN-1 cell line (AID 1612); details: MN-1 motor neuron cells, stronger effect = higher value;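 further: tested at 1 µM final; 0% = mean of DMSO vehicle wells on each plate; positive means more glutamate uptake than control and negative means less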
# [19] = GFP-Q80 aggregate reduction, neuronal-like cells, cell-based, NGF-treated PC12, GFPQ80 (AID 1614); details: PC12 NGF-treated GFP-polyQ80 inclusion reduction;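 further: lower means fewer inclusions and 0 means no inclusions at all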
# [20] = 75Q-TubH aggregate inhibition, S. cerevisiae, yeast (AID 1616); details: S. cerevisiae 75Q-TubH polyglutamine aggregation suppression; stronger effect = higher value
# [21] = measured here: relative caspase fold change +Dox/-Dox
# [22] = measured here: total cells with miR-34 induction, stronger effect = lower value
# [23] = measured here: total cells without miR-34 induction
# [24] = MELAS cybrid survival, CellTiter-Glo 48 h, stronger effect = higher value
# [25] = Rieske KO mouse fibroblast survival, CellTiter-Glo 72 h
# [26] = measured here: epithelial PC-3E GFP cell survival
# [27] = measured here: mesenchymal TEM4-18 mCherry cell survival
compound,measurement,setting,value
COc1cc2c3cc1Oc1cc(ccc1O)C[C@@H]1c4c(cc(OC)c(O)c4Oc4ccc(cc4)C[C@H]3N(C)CC2)CCN1C,inhibition,[1],-17.6% (inactive)
O=C1CC[C@@]2(O)[C@H]3Cc4ccc(O)c5c4[C@@]2(CCN3CC2CC2)[C@H]1O5,fluorescence slope change,[2],79.9% (active)
same,survival,[3],16.1 (inactive)
same,inhibition,[1],9.6% (inactive)
same,remaining activity,[4],118% (inactive)
same,fold change,[5]; stronger effect = lower value,0.971 (inactive) and 0.94 (inactive) and 0.843 (inactive)
same,fold change,[5]; [21],1.34 and 1.14 and 0.908
same,cell count,[5]; [22],11000 and 9230 and 9370
same,cell count,[5]; [23],11300 and 9820 and 11100
same,z-score,[6]; [24],0.477 (inactive) and 0.601 (inactive)
same,z-score,[6]; [25],0.069 and -0.0949
same,remaining NAD,[7],10 nM (inactive)
same,luciferase signal,[8],48 AU (inactive)
same,z-score,[9],0.66 (inactive) and 0.275 (inactive)
COc1ccc2[nH]cc(CCN)c2c1,parasite load remaining,[10],58.9% (inactive)
same,viability,[10],68.9%
same,inhibition,[1],0.367% (inactive)
same,red/green cell ratio (normalised),[11],0.84 (inactive)
same,normalised cell number,[11]; [26],1.18
same,normalised cell number,[11]; [27],0.99
same,activity remaining,[12],83.6% (inactive)
same,remaining activity,[4],109% (inactive)
same,fold change,[5]; stronger effect = lower value,1.03 (inactive) and 0.901 (inactive)
same,fold change,[5]; [21],1.64 and 1.2
same,cell count,[5]; [22],10600 and 8900
same,cell count,[5]; [23],10300 and 9880
same,z-score,[9],0.225 (inactive) and 0.515 (inactive)
CC(=O)[C@H]1CC[C@H]2[C@@H]3CC[C@H]4C[C@@H](O)CC[C@]4(C)[C@H]3CC[C@]12C,inhibition,[1],-19.3% (inactive)
FC(F)(F)c1cccc(N2CCNCC2)c1,inhibition,[13],28.1%
same,score,[14],1.15
same,rescue above control,[15],0
same,cytochrome c release ratio,[16],0.84
same,inhibition of aggregation,[17],50%
same,glutamate uptake change,[18],0.29%
same,inclusion score,[19],2
same,aggregation suppression score,[20],1.16
same,parasite load remaining,[10],134% (inactive)
same,viability,[10],71.2%
same,inhibition,[1],7.13% (inactive)
same,activity remaining,[12],116% (inactive)
same,fold change,[5]; stronger effect = lower value,0.923 (inactive)
same,fold change,[5]; [21],1.38
same,cell count,[5]; [22],9590
same,cell count,[5]; [23],10400
same,z-score,[9],0.73 (inactive)
COc1cc2c(cc1OC)-c1c(oc3c4c(ccc3c1=O)OC(C(C)C)C4)CO2 (stereo not drawn),inhibition,[1],-6.79% (inactive)
same,red/green cell ratio (normalised),"[11]; counts scaled to control wells, 1 = unselective",0.93 (inactive)
same,normalised cell number,[11]; [26],0.99
same,normalised cell number,[11]; [27],0.92
CO[C@H]1C[C@H](O[C@H]2CC[C@]3(C=O)[C@H]4CC[C@]5(C)[C@@H](C6=CC(=O)OC6)CC[C@]5(O)[C@@H]4CC[C@]3(O)C2)O[C@H](C)[C@H]1O,inhibition,[1],-5.2% (inactive)
CC(=O)OC1CCC2(C)C(=CCC3C4CCC(=O)C4(C)CCC32)C1 (stereo not drawn),inhibition,[1],2.3% (inactive)
CCc1cccc(CC)c1N(COC)C(=O)CCl,inhibition,[1],-1.98% (inactive)
CC[C@@H](CO)NC(=O)[C@@H]1C=C2c3cccc4[nH]cc(c34)C[C@H]2N(C)C1,inhibition,[13],8.64%
same,score,[14],1.38
same,rescue above control,[15],4.84
same,cytochrome c release ratio,[16],0.5
same,inhibition of aggregation,[17],24.4%
same,glutamate uptake change,[18],12.4%
same,inclusion score,[19],2
same,aggregation suppression score,[20],1.32
same,parasite load remaining,[10],65.8% (inactive) and 65.3% (inactive) and 59.9% (inactive)
same,viability,[10],103% and 77.1% and 98.3%
same,inhibition,[1],10.6% (inactive)
same,red/green cell ratio (normalised),[11],0.98 (inactive)
same,normalised cell number,[11]; [26],0.88
same,normalised cell number,[11]; [27],0.87
same,activity remaining,[12],97% (inactive)
same,remaining activity,[4],107% (inactive)
same,z-score,[6]; [24],0.332 (inactive)
same,z-score,[6]; [25],0.352
same,remaining NAD,[7],10 nM (inactive)
same,luciferase signal,[8],60 AU (inactive)
same,z-score,[9],0.87 (inactive) and -0.035 (inactive)
